Compound activity from PubChem BioAssay.
mHTT-CaM PPI inh: inhibitors of human mutant huntingtin-calmodulin interaction; AlphaScreen His-mHTT/GST-CaM binding, luminescence; inhibition, % at 15 µM; actives 3.6% (n = 190,000)
Pf apPOL block: Pf-apPOL DNA polymerase inhibition | Recombinant Pf-apPOL, molecular beacon fluorescence, 1.5 h | inhibition, % at 10 µM | actives 0.25% (n = 210,000)
Hits are given with their value; - = inactive; . = not tested or not shown. Only a selection was taken, and hits are over-represented in it overall. Rule as the data show it: active = inhibition above about 50%; inactive = the rest.

SMILES	mHTT-CaM PPI inh	Pf apPOL block
O=[N+]([O-])c1cc(C(F)(F)F)cc([N+](=O)[O-])c1Sc1nc2ccccc2[nH]1	99	-
Cc1ncc(CO)c2cc(C(=O)Nc3ccc(Cl)c(Cl)c3)c(=N)oc12	-	-
O=C(NC(c1ccccc1)c1ccccc1)c1cccnc1	-	-
Cc1ccc(-c2ncc(C(=O)Nc3ccccc3Cl)c(-c3ccncc3)n2)cc1	-	55.7
CCOc1cc(-c2ccc(OC)c(OC)c2)cc(=O)c2c(C)oc(C)c12	-	-
CN(C)C(=O)c1cc2c(s1)CCC(C(=O)NCc1ccc(N3CCOCC3)cc1)C2 (stereo not given)	-	-
O=C(Nc1ccc([N+](=O)[O-])cc1Br)c1cc2ccccc2o1	-	-
O=C(c1ccc(F)c(Cl)c1)N1CCC(n2c(-c3ccoc3)nc3cccnc32)C1 (stereo not given)	99	-
O=C(O)c1cc(=O)c(OCc2ccccc2)co1	-	-
COc1ccc(CCNC(=O)CCCc2cn(C)c3ccccc23)cc1OC	-	-
Cc1ccc(N2COc3ccc(Cl)cc3C2)cc1	64.0	-
CCN1c2cc(C)ccc2-n2cccc2C12CCN(C(=O)Nc1ccccc1F)CC2	-	-
CN1c2cc(C(=O)NCc3ccc(F)c(Cl)c3)ccc2C(=O)N2CCCCC21 (stereo not given)	56	-
O=C(Nc1ccccc1C(F)(F)F)N(CCc1cccs1)Cc1ccco1	-	-
CN1CCC2(CC1)N=C(c1ccccc1O)CC(c1ccccc1O)N2 (stereo not given)	-	-
OCCOCCNc1ncnc2c1c(-c1ccccc1)cn2-c1cccc(C(F)(F)F)c1	-	-
CCN1c2cc(C)ccc2-n2cccc2C12CCN(C(=O)NCC1CCCO1)CC2 (stereo not given)	65.0	-
CC1CCN(C(=O)c2ccc3c(c2)CC(=O)N3Cc2ccc(F)cc2)CC1	-	-
N=c1n(CC(=O)c2ccco2)c2ccccc2n1Cc1ccccc1Cl	-	-
O=C1S/C(=C\c2ccc(O)c(O)c2)C(=O)N1c1ccc(Cl)cc1	88	-
COc1ccc(C(=O)Oc2cc(C)[nH]c(=O)c2[N+](=O)[O-])cc1OC	86	-
COc1ccc(Cn2c(SC)nc3ccccc3c2=O)cc1	-	-
CC1CCN(CC2CCN(S(=O)(=O)c3cccc(F)c3)CC2)CC1	-	-
COc1cc(OC)cc(-c2nc3n(n2)C(c2ccc(F)cc2)C2=C(CCCC2=O)N3)c1 (stereo not given)	57	-
COc1ccc(/C=C2/C(=O)N(c3ccc(Cl)c(Cl)c3)N=C2C)cc1OC	-	-
SMILES	mHTT-CaM PPI inh	Pf apPOL block
Cn1c(C(=O)Nc2ccc3c(c2)OCO3)cc2c1CCN(Cc1cccc(F)c1)C2	52	-
O=C(c1c[nH]c2ccccc12)N1CCC2(CC1)NC(=O)N(Cc1ccc(F)cc1)C2=O	58	-
O=C(c1ccc(F)cc1)N1CCCC2(CC(c3ccc(Cl)cc3)=CO2)C1 (stereo not given)	-	-
COc1ccc(C)cc1NC(=O)C1CN(S(=O)(=O)c2cccnc2)CC12CCCCC2 (stereo not given)	-	-
Cc1cc(Cl)ccc1OCC(=O)Nc1ccc2oc(-c3ccncc3)nc2c1	-	-
Cc1ccc(Cl)cc1NC(=O)Cn1[nH]c2c(cnc3ccc(F)cc32)c1=O	-	-
CCc1ccc(-c2nc3cc(NC(=O)COc4ccc(OC)cc4)ccc3o2)cc1	-	-
Cc1cccc(/C=C/c2ccc3cccc(O)c3n2)c1O	-	-
COc1ccccc1CNS(=O)(=O)c1ccc2[nH]c3c(c2c1)CCCC3	64	-
Cc1ccc(-c2ccnc3c(C(=O)NCCN4CCCC4)cnn23)cc1C	-	-
OCCNCCOc1ccc(Cl)cc1	-	77
CNC(=O)c1cc(C)nc2ccc(F)cc12	-	-
CC(C(=O)Nc1nc2ccccc2s1)N1C(=O)c2ccccc2C1=O (stereo not given)	-	-
CCOc1ccccc1NC(=O)N1CC(C)Oc2ccc(C)cc21 (stereo not given)	-	-
O=C(c1ccc(OCC2CCCN(C(=O)C3CCCC3)C2)cc1)N1CCCCC1 (stereo not given)	-	96
Cc1ccc(N2C=C(C(=O)N3CCCCC3)S(=O)(=O)c3ccccc32)cc1C	58.4	-
O=C(Nc1cccnc1)c1ccc(Cl)cc1Cl	-	-
Cc1cccc(C(=O)Nc2ccc(F)cc2)c1	-	-
c1ccc(Nc2nc(-c3ccc4c(c3)OCO4)cs2)nc1	-	-
O=S(=O)(NCC1(c2ccccc2)CCCOCC1)c1ccccc1 (stereo not given)	-	-
Cc1ccnc(NC(c2cccnc2)c2ccc3cccnc3c2O)c1 (stereo not given)	100	-
CCCCCOc1ccc(/C=c2\sc3nc(=O)c(C)nn3c2=O)cc1	-	-
O=C(C1=C(O)/C(=C/c2ccccc2)CCC1)C(F)(F)F	-	-
Cc1cccc(C(C)(C)C)c1OCCOCCn1ccnc1	-	-
Oc1ccc(Br)cc1C=Nc1c(-c2ccco2)nc2ccccn12	62	-
SMILES	mHTT-CaM PPI inh	Pf apPOL block
O=C(Cc1cccc(F)c1)Nc1nnc(C2CC(=O)N(c3ccccc3)C2)o1 (stereo not given)	-	-
CC1(C(=O)O)COC(c2ccc([N+](=O)[O-])cc2)OC1 (stereo not given)	-	-
CN(C)S(=O)(=O)c1ccc(C(=O)Nc2ccc(S(=O)(=O)Nc3nccs3)cc2)cc1	-	-
O=C1OCCN1C(=O)[C@H]1[C@H](c2ccc(Cl)cc2)C(c2ccc(F)cc2)=NN1c1ccccc1	71.9	-
Cc1ccc(C2CC(c3ccc(Br)cc3)=NN2C(=O)CCC(=O)O)cc1 (stereo not given)	-	-
Cn1cc(C(=O)NCCn2nc(-c3ccco3)ccc2=O)nn1	-	-
CCCn1cnc2c1c(=O)n(C(C)C)c(=O)n2-c1cccc(F)c1	-	-
COc1ccc2cccc(NC(=O)c3c[nH]c4ccccc34)c2n1	58	-
O=C(NC1CC1)C1CCCN(c2ncnc3c2oc2ccccc23)C1 (stereo not given)	-	-
O=C1Nc2cc(C(=O)N3CCN(c4ccc(Cl)cc4)CC3)ccc2N2CCCCC12 (stereo not given)	-	-
Fc1ccc(CN2CCOCC2)cc1Br	-	-
COc1ccccc1C1CC(c2ccccc2O)=NC2(CCN(C(C)C)CC2)N1 (stereo not given)	65.7	-
COc1ccc(C=C2Oc3c(ccc4c3CN(Cc3ccco3)CO4)C2=O)c(OC)c1OC	66.2	-
COc1ccc(/C=C(\C#N)C(=O)Nc2cccc(C(F)(F)F)c2)cc1	-	-
Cc1cc2c3c(C)n(C)c(C)c3c(C)nn2c1	79	-
Cc1cccc(OCc2nnc(NC(=O)C(F)(F)F)s2)c1C	-	-
CC1C(O)CC2C(C(=O)O)=COC(OC3OC(CO)C(O)C(O)C3O)C21 (stereo not given)	.	-
O=C(c1ccccc1Cl)N1N=C2CCCCCC2C1(O)C(F)(F)F (stereo not given)	-	-
Cc1cccc(N2CCN(C(=O)c3ccc(N4CCNC(c5ccccc5)C4)nc3)CC2)c1 (stereo not given)	64.8	-
